HT1080 IDH1KD tx: kills HT-1080 cells with IDH1 knockdown | 2% of 360,000 active | AID 686971 | Potency, µM (top dose mostly 46.1 µM), without a hit: at the top dose activity, negative = toxicity, usual class: cytotoxic | HT-1080 IDH1 knockdown viability, ATP luminescence, 48 h;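 also: potency is read from the fitted curve at half-maximal effect; 0% = DMSO wells and -100% = cell-free medium wells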
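HT-1080-IDH1KD cells (IDH1 knocked down), 750/well in RPMI with 5% FBS, treated with compound 48 h at 37 degrees C. Viability by CellTiter-Glo luminescence, normalised to DMSO and no-cell wells; concentration-response curves classed.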
DT40 TDP1 no CPT: qHTS for Inhibitors of human tyrosyl-DNA phosphodiesterase 1 (TDP1): qHTS in cells in absence of CPT | AID 686978, 2013 | Potency, µM (series often up to 46.2 µM), without a hit: at the top dose activity change, negative = growth inhibition, actives largely listed as inhibitors | DT40 Tdp1-/- hTDP1 cells, no CPT, ATP luminescence, 48 h | 15% of 420,000 active; also: potency is read from the fitted curve at half-maximal effect; nearly all actives have a fitted effect of over 55% in size
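Readout: luminescence from CellTiter-Glo after 30 min in the dark at RT. Cells: DT40 Tdp1-/- with stable hTDP1, 400/well. Exposure: compounds alone, ≥48 hr, 37 °C.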
TDP1 cell CPT: growth inhibition of DT40 Tdp1-/-;hTDP1 cells with camptothecin (screen for TDP1 inhibitors). chicken DT40 Tdp1-/-;hTDP1 cells + 20 nM CPT, ATP luminescence, 48 h. 12% of 420,000 active. Potency, µM (series often up to 46.2 µM), inactives show at the top dose activity change, negative = growth inhibition, usual class: inhibitors; also: potency is read from the fitted curve at half-maximal effect; nearly all actives have a fitted effect of over 55% in size
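Cell growth measured by CellTiter-Glo luminescence after a minimum 48 h, 37 C compound exposure with 20 nM CPT in Tdp1-knockout DT40 cells stably expressing hTDP1, seeded 400/well; qHTS titration format.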
IL-1B inflam inh: blocks inflammasome-driven IL-1 beta release. 4.7% of 360,000 active. AID 743279. THP-1 LPS/ATP IL-1B secretion, AlphaLISA, 16 h; stronger effect = lower value. activity change, % at 57.5 µM; in the data active = activity change below about -50%; inconclusive = mostly about -30% to -49%
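THP-1 cells pretreated 1 hr with compounds (up to 57.5 uM final), then stimulated with LPS (250 ng/mL final) plus ATP (1.25 mM final); secreted IL-1B measured by AlphaLISA after 16 hr, decreased signal indicating inhibition.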
HT1080NT lethal: kills 2HG-producing HT-1080-NT fibrosarcoma cells; HT-1080-NT fibrosarcoma viability, CellTiter-Glo ATP luminescence, 48 h; 1.6% of 360,000 active; Potency, µM (highest dose often 46.1 µM), for the others: at the top dose activity, negative = less viability, hits mostly cytotoxic;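 also: NT is the 2HG producing partner of a matched IDH1 knockdown line; potency is read from the fitted curve at half-maximal effect; 0% = DMSO-treated cells and -100% = media-only wells without cells; nearly all actives have a fitted effect of over 55% in size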
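Read-out is CellTiter-Glo luminescence after 10 minutes at room temperature, following 48 hours' compound treatment of HT-1080-NT cells (750 cells/well, RPMI, 5% FBS, 37 degrees C).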
Starred values were filed as active, the others as inactive; ? = inconclusive; . = no result given; ! = a repeat was not active; [ ] = dose if it differs, or a comment. Shown are actives, neighbours in structure and some others; about 19% of the full set was active somewhere. Unless noted, calls follow the shape of the dose curve; as a rule, active = well fitted curve in the direction sought with a large enough effect; inconclusive = small, poorly fitted or top-dose-only effect, or another doubt; inactive = no such curve, though single readings can be large; an effect the other way counts as inactive or inconclusive. Unless noted, % is scaled to controls: 0 for no effect and ±100 for the full control effect.

SMILES | HT1080 IDH1KD tx | DT40 TDP1 no CPT | TDP1 cell CPT | IL-1B inflam inh | HT1080NT lethal
COc1ccccc1N1CCN(C(=O)c2ccc3[nH]c4c(c3c2)CCCC4)CC1 | -29% | ? | ? | -76* | ?
Cc1ccc(S(=O)(=O)N2CCC(=O)N(C(COCc3ccc(C(F)(F)F)cc3)C(C)C)CC2)cc1 (stereo not drawn) | -21% | 12µM* | 16µM* | -24 | -1%
Cc1ccc(C(=O)NCCCNC(=O)c2ccco2)cc1 | 4% | -21% | -22% | -2 | 11%
Cc1cccc(C)c1NC(=O)C(=O)NCC1CCCN1S(=O)(=O)c1ccccc1 (stereo not drawn) | 4% | 12µM* | ? | 20 | -3%
COc1ccc(N2CCN(CCNC(=O)Nc3cc(Cl)ccc3OC)CC2)cc1 | -5% | ? | ? | -7 | -25%
O=C(Cc1c(F)cccc1Cl)N(Cc1ccccc1)c1ccccn1 | 2% | ? | ? | -14 | 3%
CN1CCN(CCC(=O)N2c3ccccc3Sc3ccc(Cl)cc32)CC1 | -25% | ? | ? | -28 | -10%
CC1CC(C)CN(C(=O)CCn2c(=O)oc3ccccc32)C1 (stereo not drawn) | 12% | 12% | 4% | -6 | 15%
CCCCN(C(=O)CCn1c(=O)oc2ccccc21)c1ccccc1 | 6% | ? | 18µM* | -5 | -1%
COc1ccc(S(=O)(=O)N(CC(=O)Nc2cccc(C(F)(F)F)c2)c2ccc(C)cc2)cc1 | . | 23µM* | ? | . | .
Cc1ccc(/C=C(\C#N)c2nn(-c3ccccc3)c(N)c2C#N)cc1 | -10% | 15µM* | ? | ? | -6%
O=C(Nc1cccc(S(=O)(=O)NC2=NCCC2)c1)c1cc(-c2ccccn2)nc2ccccc12 | ? | 16µM* | 23µM* | 13 | 23µM*
O=S(=O)(Nc1cc(S(=O)(=O)N2CCOCC2)ccc1O)c1ccc2c(c1)OCCCO2 | 2% | ? | ? | 0 | 5%
CCCC1=C(C(=O)OCC)C(/C=C/c2ccccc2)n2ncnc2N1 (stereo not drawn) | 11µM* | 13µM* | 16µM* | 4 | 22µM*
CC(=O)c1ccc(NC(=O)c2sc(-n3nc(C)c(CCC(C)C)c3C)nc2C)cc1 | . | ? | -70% | . | .
COc1cccc(N2CCN(C(=S)Nc3cccc(C)c3)CC2)c1 | -2% | -16% | ? | 14 | -2%
Cc1cnn(CCC(=O)NNC(=S)Nc2ccccc2)c1 | 8.9µM* | 18µM* | 11µM* | 10 | 7.1µM*
O=C(NCc1cccc(Cl)c1)c1cnc(N2CCCCC2)c2ccccc12 | . | 26µM* | 16µM* | . | .
Cc1cc(C)cc(NC(=O)CN2C(=O)COc3ccc(S(=O)(=O)Nc4ccccc4)cc32)c1 | . | -19% | -24% | . | .
CCCCN(C(=O)C1CSC2(C)CCC(=O)N12)c1c(N)n(CC(C)C)c(=O)[nH]c1=O (stereo not drawn) | 0% | -11% | -2% | -8 | -2%
CCOc1cc(Br)c(C(C)NC(=O)c2cccnc2)cc1OCC (stereo not drawn) | -4% | 23µM* | 18µM* | 34 | -9%
COc1cc(-c2cc(C)c3cccc(OC)c3n2)cc2c1OCCN(C(=O)CCn1nc(C)cc1C)C2 | . | 18µM* | -15%[9.04 µM] | . | .
CCc1ccc(NC(=O)Nc2cccs2)cc1 | 2% | 15µM* | 21µM* | -19 | -2%
COc1c2ccccc2nn1C(C)C | 1% | -7% | 25% | 50 | 17%
CCn1c(SCc2ccccc2)nc2c1c(=O)[nH]c(=O)n2C | -12% | 18µM* | ? | 48 | -3%
SMILES | HT1080 IDH1KD tx | DT40 TDP1 no CPT | TDP1 cell CPT | IL-1B inflam inh | HT1080NT lethal
O=C1OC(CN(Cc2ccccc2)Cc2ccccc2)CN1N=Cc1ccc([N+](=O)[O-])o1 (stereo not drawn) | -8% | 9.2µM* | 16µM* | -1 | -2%
COc1cc2[nH]c(C(=O)NCc3ccccc3)cc2c(OC)c1OC | -18% | ? | -3% | -65* | 1%
CC(CNC(=O)CCS(=O)(=O)c1cc2c(cc1Cl)NC(=O)CO2)c1ccccc1 (stereo not drawn) | 1% | -9% | 13% | -8 | -8%
O=S1(=O)C[C@H](N2CCN(CCO)CC2)[C@@H](COCc2ccccc2)N1 | 11% | 14% | 11% | -7 | 8%
COCCN1C(=O)C(O)=C(C(C)=O)C1c1ccc(OC)c(OC)c1 (stereo not drawn) | -1% | -7% | 5% | -9 | 4%
O=C(COC(=O)C1=COCCO1)Nc1ccc(OC(F)F)cc1 | 6% | -28% | 10% | -12 | 11%
Cc1[nH]nc2c1/C(=N\O)CCC2 | 19% | 0% | 7% | 0 | 1%
COc1ccc(CCNC(=O)C(=O)c2cn(CC(=O)N3CCCC3)c3ccccc23)cc1OC | 5% | 21µM* | -9% | -30 | -4%
COc1ccc(NS(=O)(=O)c2cccc(N/C(=N\S(=O)(=O)c3ccccc3)c3ccc(F)cc3)c2)cc1 | ? | ? | 21µM* | -6 | ?
CCCCC(c1nnnn1CC1CCCO1)N1CCN(c2nc3ccccc3s2)CC1 (stereo not drawn) | -11% | ? | 23µM* | -12 | -18%
Cc1ccc(-c2csc(NC(=O)C3=COCCO3)n2)cc1 | -8% | ? | ? | -1 | 0%
Cc1ccc2c(C)[nH]c(=O)cc2c1 | -15% | 7.3µM* | 7.3µM* | 34 | -7%
Cc1[nH]nc(Sc2ccccn2)c1[N+](=O)[O-] | 8% | -17% | 22% | 17 | -7%
CCOc1ccc(Br)cc1C(=O)Nc1ccc(C(=O)NCC(C)C)cc1 | -3% | ? | 10µM* | -13 | -8%
Cc1ccc(S(=O)(=O)c2[nH]c(-c3ccccc3)nc2SCCC(=O)O)cc1 | . | 1% | 4% | . | .
CCN(CC)c1nc(NN)nc(Nc2ccc(C)c(Cl)c2)n1 | -26% | ? | ? | -76* | -29%
CC(OC(=O)C1CC1)C(=O)Nc1cccc(S(=O)(=O)N2CCOCC2)c1 (stereo not drawn) | -3% | 0% | -8% | -3 | -4%
CCNC(=S)N/N=C(\C)c1ccc(Cl)s1 | 4% | 4.1µM* | 4.1µM* | 0 | 4%
Cc1nn(-c2ccccc2)c(Cl)c1C(=O)NCC1CCCO1 (stereo not drawn) | 8% | -5% | -9% | -2 | -12%
O=C(Nc1ccn(CCCNCCc2ccccn2)c(=O)n1)OCc1ccccc1 | 3% | -1% | 0% | -2 | 1%
N#Cc1ccc(-c2ccc(OCC(O)Cn3nnc4ccccc43)cc2)cc1 (stereo not drawn) | ? | ? | ? | -59* | -5%
CC(Sc1nc2ccccc2c(=O)n1C)C(=O)Nc1ccc2c(c1)OCCO2 (stereo not drawn) | -4% | 4.1µM* | 8.2µM* | 22 | ?
Cc1ccc(-c2ccc(CCC(=O)O)n2-c2ccc(C(C)C)cc2)cc1 | . | -18% | ? | . | .
Cc1cc(C(=O)N(C)CC(=O)Nc2ccc(Cl)c(C(F)(F)F)c2)no1 | -5% | 16µM* | -26% | -10 | -3%
Cc1ccc(NC(=O)Nc2nc3ccccc3s2)cc1NC(=O)Nc1nc2ccccc2s1 | -1% | 13µM* | ? | 9 | 3%

Compound activity from PubChem BioAssay.
